Screens: PubChem, National Center for Advancing Translational Sciences (NCATS)
Marburg entry inh = Marburg virus entry inhibition. Potency, µM (highest dose often 37.8 µM), inactives show at the highest dose activity change, negative = inhibition, usual class: inhibitors. Marburg virus pseudotyped entry inhibition, cell reporter. 300,000 compounds, 1.8% hits; calls by dose curve; tested in HEK293 cells; also: potency is read from the fitted curve at half-maximal effect; % is scaled to controls: 0 for no effect and ±100 for the full control effect
LASV entry inh = inhibitors of Lassa virus binding or cell entry; Lassa virus pseudotype entry inhibition, cell reporter; Potency, µM (titrated, usually from 37.9 µM), for inactives: at the top dose activity change, negative = inhibition, most hits filed as inhibitors; 300,000 compounds, 1.2% hits; calls by dose curve; tested in HEK293 cells; also: potency is read from the fitted curve at half-maximal effect; % is scaled to controls: 0 for no effect and ±100 for the full control effect; nearly all actives have a fitted effect of over 50% in size
Pf growth 48h = P. falciparum growth inhibition at 48 hours (one generation). P. falciparum luciferase growth in erythrocytes, 48 h. Potency, µM (doses to about 28.7 µM), for the others: at the top dose activity change, negative = inhibition, hits mostly inhibitors. 310,000 compounds, 5.9% hits. AID 504832; also: potency is read from the fitted curve at half-maximal effect; % is scaled to controls: 0 for no effect and ±100 for the full control effect
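Luciferase-expressing parasites in RBCs, 2% Hct / 0.1% parasitemia final; RPMI 1640 + 0.5% Albumax; 37 C, 5% CO2, one generation; luminescence read-out, lower signal = inhibition.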
Shiga inhibitor = blocks Shiga toxin action in Vero cells; Vero cells, Shiga toxin protein synthesis inhibition reporter; 290,000 compounds, 9.2% hits; inhibition, % at 38.7 µM; AID 2315; in the data active = inhibition mostly above about 28%, no sharp cut-off; inactive = mostly below about 43%; also: 0% is about no effect
Cycloheximide cs = counter-screen hit for Shiga toxin inhibitors, cycloheximide. AID 2314. max response, %. cell reporter, cycloheximide protein synthesis inhibition counterscreen. 300,000 compounds, 12% hits; in the data active = max response mostly above about 13%, no sharp cut-off; inactive = mostly below about 14%; also: read at 38.3 µM for the half of the compounds with a filed dose; 0% is about no effect
Pf growth 96h = P. falciparum growth inhibition at 96 hours | 320,000 compounds, 6.9% hits | P. falciparum luciferase reporter growth, 96 h | Potency, µM (titrated, usually from 28.7 µM), without a hit: top-dose activity change, negative = inhibition, hits mostly inhibitors; also: potency is read from the fitted curve at half-maximal effect; % is scaled to controls: 0 for no effect and ±100 for the full control effect
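Compounds incubated with erythrocytes infected by luciferase-expressing P. falciparum (2% hematocrit, 0.05% parasitemia final) for 96 hours, 37 C in 5% CO2. Growth inhibition scored as decreased luciferase luminescence.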
Starred values were filed as active, the others as inactive; ? = inconclusive; . = not tested or not shown; + = active, no number; [ ] = dose if it differs, or a comment. A selection: hits, their analogues and other compounds. The true share with any hit is near 19%. Unless noted, calls follow the shape of the dose curve; as a rule, active = well fitted inhibition curve with a large enough effect; inconclusive = small, poorly fitted or top-dose-only effect, or another doubt; inactive = no such curve, though single readings can be large or run the other way.

SMILES | Marburg entry inh | LASV entry inh | Pf growth 48h | Shiga inhibitor | Cycloheximide cs | Pf growth 96h
O=C(NCCC1=CCCCC1)c1coc(=O)c(Br)c1 | 5% | -12% | -2% | 1 | 16 | -16%
Cn1cc(/C=C/c2cc[n+](C)cc2)c2cc(Cl)ccc21 | ? | ? | 0.66µM* | -12 | 0 | 0.17µM*
CC(=NNC(=S)N1CCN(C2CCCCCC2)CC1)c1ccccn1 | ? | 0.28µM* | . | . | . | .
CCCCn1nc2cc(C(=O)N[C@H](C)C3CCCCC3)ccc2c1OCC | . | . | ? | 9 | -3 | ?
Cc1ccc(NC(=O)c2ccc(COc3ccccc3Cl)o2)cc1 | . | 2%[46.1 µM] | . | . | . | .
COc1ccc(CC(=O)N2CCN(c3ccccn3)CC2)cc1 | 11%[46.1 µM] | 7% | 37% | 22 | 10 | .
CCc1ccc(C(=O)COC(=O)c2cccnc2Cl)cc1 | 18%[46.1 µM] | ? | 39% | 95* | 39* | 47%
CCc1ccc(C(C)NC(=S)NCc2ccc(F)cc2)cc1 (centres undefined) | ? | ? | 13µM* | 8 | 12 | 15µM*
Cc1cc(NC(=O)c2c(-c3c(F)cccc3Cl)noc2C)no1 | . | . | ? | 11 | 2 | -14%
O=C(NNC(=S)NCc1ccco1)c1cccs1 | ? | 8% | 5% | -6 | 0 | ?
Cn1cnnc1SCC(=O)Nc1cccc(S(=O)(=O)N2CCCCCC2)c1 | ? | 14% | -18% | -7 | -3 | ?
COc1ccccc1OCCSc1nc(N)cc(N)n1 | ? | ? | 96% | + | 22 | 107%
c1ccc(N/N=C(\Cc2nc3ccccc3[nH]2)c2ccccc2)cc1 | ? | 12% | -86% | 48* | 52* | ?
FC(F)Oc1ccc(NC(=S)NCc2ccccc2)cc1 | ? | 13% | 15% | 37* | 11* | 60%
O=C(COC(=O)c1ccccc1Cl)NC(=O)NCc1ccccc1 | -1% | 8.2µM* | 10% | -16 | 8 | -29%
Cc1cc(C)n2nc(NCc3ccccc3)nc2n1 | 6% | 23% | 9% | 37 | 16 | ?
O=C1CCN=C(Nc2ccc(F)cc2)N1Cc1ccccc1 | 10% | 7% | . | -11 | 5 | -10%
Cc1ccc(S(=O)(=O)N2C(=O)c3cccc4cccc2c34)cc1 | . | . | -15% | -12 | -3 | 10%
Cn1cc(C=O)c2cc(F)ccc21 | . | . | 9% | -3 | -1 | 28%
COC(=O)c1cccnc1 | . | . | -18% | 21 | -5 | -2%
S=C(NCc1cccnc1)NCc1cccnc1 | -7% | ? | -7% | 2 | -10 | 10µM*
Oc1ccc(/C=N/Nc2cccc3cccnc23)c(O)c1 | ? | ? | 55% | 102* | 59* | 53%
CCN(C(=O)CN1C(=O)CN(C)C1=O)c1cccc2ccccc12 | 9%[46.1 µM] | -22%[46.1 µM] | . | . | . | .
O=C1c2ccccc2C(Nc2ccc(Cl)cn2)N1c1ccccn1 (centres undefined) | . | . | 12µM* | 3 | 0 | 6%
CC(C)(C)C(=O)OCC1OC(n2cnc(C(N)=O)n2)C(O)C1O (centres undefined) | 26% | ? | 10% | -2 | 1 | 19%
COc1ccc(C(CNC(=O)c2ccc(-c3ccccc3Cl)o2)N2CCOCC2)cc1 (centres undefined) | ? | ? | 15µM* | . | . | ?
C=C(C=O)C[C@@H]1C[C@H](O)C2OC3C[C@]4(C)OC5/C=C\CC6OC7C(CC=CCC6OC5CCCC4OC3CC2O1)OC1CC2OC3CC(=O)OC3C[C@@H](C)C[C@@]2(C)OC1C[C@@H]7C (some centres undefined) | . | . | . | -2 | -6 | .
O=C1COc2ccc(S(=O)(=O)N3CCN(c4cccc(Cl)c4)CC3)cc2N1 | . | . | 13% | 20 | -4 | 13µM*
COc1ccc2oc(=O)c(C(=O)NCCc3c(C)[nH]c4ccc(C)cc34)cc2c1 | -2%[46.1 µM] | 1%[46.1 µM] | . | . | . | .
O=C(N1CCCC1)C(F)(F)Oc1ccc(F)cc1 | 21%[46.1 µM] | 9%[46.1 µM] | 8% | 32* | 14 | -4%
